Consider 18 molecules from PubChem BioAssay (Tox21).

Results filed as inconclusive are left out. Unmarked numbers belong to inactive results. Active and inactive are the calls of the source. Unless noted, calls come from the whole dose curve; as a rule, active = well fitted curve in the direction sought with a large enough effect in the repeat runs; inconclusive = weak or mixed curves; inactive = no such curve, though single readings can be large; an effect the other way counts as inactive or inconclusive.

Test [1] can be described thus: qHTS assay to identify small molecule agonists of the peroxisome proliferator-activated receptor delta (PPARd) signaling pathway - cell viability counter screen (AID 743211). For activity change, negative = cytotoxicity: % is set by controls: 0 for no effect and ±100 for the full control effect. Note: nearly all actives have a fitted effect of over 55% in size. Note: potency is the fitted concentration of half-maximal effect. The gist of the method: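 Viability of GeneBLAzer PPARd UAS-bla HEK293H cells was assessed after 17 h compound incubation at 37C, using CellTiter-Glo reagent added after the reporter read and luminescence recorded 30 min later.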
Background: qHTS replaces the single test concentration by a dilution series.

Test [2] is described as follows: qHTS assay to identify small molecule antagonists of the peroxisome proliferator-activated receptor delta (PPARd) signaling pathway - cell viability counter screen (AID 743213). Note: nearly all actives have a fitted effect of over 50% in size. Note: potency is the fitted concentration of half-maximal effect. The gist of the method: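 Luminescence from CellTiter-Glo, added after the bla read and incubated 30 min at room temperature, gives viability of HEK293H PPARd-bla cells exposed to compounds for 17 h at 37 C with 300 nM L165041.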

Test [3] addresses Peroxisome proliferator-activated receptor delta (Homo sapiens) (UniProt Q03181). In words: qHTS assay to identify small molecule antagonists of the peroxisome proliferator-activated receptor delta (PPARd) signaling pathway (AID 743215; active = well fitted inhibition curve with a large enough effect in the signal ratio in the repeat runs, not every such curve was filed as active; the % refers to the signal ratio;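 note: cells stimulated with agonist L165041 at 300 nM final during compound exposure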; note: potency is the fitted concentration of half-maximal effect). The gist of the method: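 Inhibition of L165041-driven (300 nM final) PPARd signaling is scored in HEK293H UAS-bla cells. Exposure lasts 17 h at 37 C; beta-lactamase activity is then read by FRET substrate fluorescence after 2 h at room temperature.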

Test [4] is described as follows: qHTS assay to identify small molecule antagonists of the farnesoid-X-receptor (FXR) signaling pathway - cell viability counter screen (AID 743221; active = well fitted cell-killing curve with a large enough effect in the repeat runs, not every such curve was filed as active; note: nearly all actives have a fitted effect of over 50% in size; note: potency is the fitted concentration of half-maximal effect). The gist of the method: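 Quantitative HTS of the Tox21 10K library run in parallel with the beta-lactamase reporter read. HEK 293T cells carrying a UAS-driven bla reporter got compound and 50 uM CDCA (final) for 16 h; ATP-based luminescence followed.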

In test [5] the target is Vitamin D3 receptor (Homo sapiens) (UniProt P11473). The test is described as follows: qHTS assay to identify small molecule agonists of the vitamin D receptor (VDR) signaling pathway (AID 743222; calls by dose curve; note: % is set by controls: 0 for no effect and ±100 for the full control effect). The gist of the method: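 Quantitative HTS agonist-mode screen: compounds in DMSO were pin-transferred onto VDR-bla cells and incubated 16 h at 37C, 5% CO2. Reporter activity was detected with LiveBLAzer B/G FRET substrate after 2 h at room temperature.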

For test [6] the target is unchanged. The test is described as follows: qHTS assay to identify small molecule antagonists of the vitamin D receptor (VDR) signaling pathway (AID 743223; active = well fitted inhibition curve with a large enough effect in the signal ratio in the repeat runs, not every such curve was filed as active; the % refers to the signal ratio; note: potency is the fitted concentration of half-maximal effect). The gist of the method: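 Fluorescence from LiveBLAzer B/G FRET substrate, read after 2 h at room temperature, reflects beta-lactamase reporter activity in VDR-bla cells treated 16 h at 37C with compounds and agonist 1alpha,25-dihydroxyvitamin D3 (3 nM final).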

Test [7] in a line: qHTS assay to identify small molecule agonists of the vitamin D receptor (VDR) signaling pathway - cell viability counter screen (AID 743224). Note: nearly all actives have a fitted effect of over 50% in size. Note: potency is the fitted concentration of half-maximal effect. The gist of the method: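 Viability is measured in the same wells as the VDR-bla reporter assay: after 16 h compound treatment and 2 h substrate loading, CellTiter-Glo is added and luminescence read 30 min later.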
Test [8] is described as follows: qHTS assay to identify small molecule antagonists of the vitamin D receptor (VDR) signaling pathway - cell viability counter screen (AID 743225). Note: nearly all actives have a fitted effect of over 50% in size. Note: potency is the fitted concentration of half-maximal effect. An outline of the steps: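 Cells (VDR-UAS-bla HEK 293T) are plated, rested 4 h at 37C, dosed with compound and 3 nM final 1-alpha,25-dihydroxy vitamin D3, and incubated 16 h. Viability is taken from CellTiter-Glo luminescence in the reporter wells.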

A short description of test [9]: qHTS assay to identify small molecule antagonists of the retinoid-related orphan receptor gamma (ROR-gamma) signaling pathway - cell viability counter screen (AID 1159520). Note: nearly all actives have a fitted effect of over 50% in size. Note: potency is the fitted concentration of half-maximal effect. The gist of the method:
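Tet-on ROR gamma CHO cells (1,000/well) were plated 4 hr, given compounds in DMSO for 2 hr at 37 C, then induced with 1 uM final doxycycline for 16 hr. Viability was read as ATP by CellTiter-Glo luminescence after 30 min.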

The target of test [10] is Nuclear receptor ROR-gamma (Homo sapiens) (UniProt P51449). In words: qHTS assay to identify small molecule antagonists of the retinoid-related orphan receptor gamma (ROR-gamma) signaling pathway (AID 1159521; note: nearly all actives have a fitted effect of over 50% in size; note: potency is the fitted concentration of half-maximal effect). An outline of the steps:
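RORγ antagonism is scored from reduced reporter luminescence in Tet-on CHO cells. Induction used 1 uM final doxycycline hyclate for 16 h at 37 C, following a 2 h compound exposure.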

A short description of test [11]: qHTS assay to identify small molecule agonists of the RXR signaling pathway - cell viability counter screen (AID 1159529). Note: nearly all actives have a fitted effect of over 50% in size. Note: potency is the fitted concentration of half-maximal effect. An outline of the steps:
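Cell viability is measured by CellTiter-Glo luminescence, 30 min at room temperature, in wells already read for beta-lactamase. Engineered HEK 293T cells (RXR-alpha-UAS-bla) are dosed 16 hr at 37 C. Tetraoctyl ammonium bromide serves as positive control.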

A short description of test [12]: qHTS assay to identify small molecule antagonists of the retinoic acid receptor (RAR) signaling pathway (AID 1159552; note: nearly all actives have a fitted effect of over 50% in size; note: potency is the fitted concentration of half-maximal effect). An outline of the steps:
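Quantitative HTS in C3RL4 RARE-luciferase reporter cells. Compounds were added with 1 uM (final) retinol; luminescence was read after 6 hr.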

Test [13] addresses Peroxisome proliferator-activated receptor delta (Homo sapiens) (UniProt Q03181). The test is described as follows: qHTS assay to identify small molecule agonists of the peroxisome proliferator-activated receptor delta (PPARd) signaling pathway (AID 743212; calls by dose curve; note: % is set by controls: 0 for no effect and ±100 for the full control effect). An outline of the steps:
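GeneBLAzer PPARd UAS-bla HEK293H cells (beta-lactamase reporter under UAS control), plated and rested 5 h at 37 C, then exposed to compounds in DMSO at 37 C; LiveBLAzer B/G FRET substrate added, 2 h room temperature, fluorescence read.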

The nature of test [14]: qHTS assay to identify small molecule agonists of the farnesoid-X-receptor (FXR) signaling pathway - cell viability counter screen (AID 743218). Note: nearly all actives have a fitted effect of over 45% in size. Note: potency is the fitted concentration of half-maximal effect. An outline of the steps:
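Cytotoxicity counter-screen run in parallel, same wells: FXR-UAS-bla HEK 293T cells dosed 16 h at 37 C, viability read by CellTiter-Glo luminescence after 30 min at room temperature.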

A short description of test [15]: qHTS assay to identify small molecule antagonists of the retinoid acid receptor (RAR) signaling pathway - cell viability counter screen (AID 1159551). Note: nearly all actives have a fitted effect of over 35% in size. Note: potency is the fitted concentration of half-maximal effect. The gist of the method: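 Cytotoxicity counter screen in C3RL4 cells: 6 h compound exposure with 1 uM retinol (final), viability from cellular ATP by luminescence.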
In test [16] the target is Retinoic acid receptor RXR-alpha (Homo sapiens) (UniProt P19793). The test is described as follows: qHTS assay to identify small molecule agonists of the RXR signaling pathway (AID 1159527; calls by dose curve; note: % is set by controls: 0 for no effect and ±100 for the full control effect; nearly all actives have a fitted effect of over 35% in size). An outline of the steps:
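qHTS of the Tox21 10K library in GeneBLAzer RXR-alpha HEK 293T cells carrying a beta-lactamase reporter […]; 16 hr treatment, 9-cis retinoic acid as agonist control, FRET read-out.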

A short description of test [17]: qHTS assay to identify small molecule agonists of the AP-1 signaling pathway - cell viability counter screen (AID 1159525; calls by dose curve; note: nearly all actives have a fitted effect of over 55% in size; note: potency is the fitted concentration of half-maximal effect). An outline of the steps:
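ME-180 AP-1-bla, 2500 cells/well, Opti-MEM + 0.5% dialyzed FBS; overnight 37 °C; cpd 15-pt titration, 5 h 37 °C; CellTiter-Glo 30 min RT; luminescence read; normalised to TOAB and DMSO controls.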

The nature of test [18]: qHTS assay to identify small molecule agonists of the AP-1 signaling pathway (AID 1159526; calls by dose curve; note: potency is the fitted concentration of half-maximal effect).
For test [19], the target named is Bile acid receptor (Homo sapiens) (UniProt Q96RI1). The test is described as follows: qHTS assay to identify small molecule antagonists of the farnesoid-X-receptor (FXR) signaling pathway (AID 743217; active = well fitted inhibition curve with a large enough effect in the signal ratio in the repeat runs, not every such curve was filed as active; the % refers to the signal ratio; note: % is set by controls: 0 for no effect and ±100 for the full control effect). The gist of the method: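 Antagonist mode against 50 uM (final) chenodeoxycholic acid stimulation in FXR-bla HEK 293T cells, 16 h at 37 °C. Inhibition detected as reduced beta-lactamase activity via LiveBLAzer B/G FRET fluorescence after 2 h at room temperature.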
Chain of Bile acid receptor (Homo sapiens) (Q96RI1 whole entry, looked up): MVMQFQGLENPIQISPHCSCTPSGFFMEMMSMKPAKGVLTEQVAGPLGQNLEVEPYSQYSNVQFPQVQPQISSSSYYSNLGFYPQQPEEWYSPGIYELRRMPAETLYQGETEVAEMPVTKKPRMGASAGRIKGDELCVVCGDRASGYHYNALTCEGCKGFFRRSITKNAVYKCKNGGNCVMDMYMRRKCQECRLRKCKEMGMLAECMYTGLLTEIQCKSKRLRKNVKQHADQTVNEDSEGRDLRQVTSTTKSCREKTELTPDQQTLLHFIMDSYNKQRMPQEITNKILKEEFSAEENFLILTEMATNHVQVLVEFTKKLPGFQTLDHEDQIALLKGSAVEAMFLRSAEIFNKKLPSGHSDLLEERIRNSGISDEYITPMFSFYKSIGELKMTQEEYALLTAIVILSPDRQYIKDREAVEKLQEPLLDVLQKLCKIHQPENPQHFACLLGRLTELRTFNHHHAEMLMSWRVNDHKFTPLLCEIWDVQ

Chain of Peroxisome proliferator-activated receptor delta (Homo sapiens) (Q03181 whole entry, looked up): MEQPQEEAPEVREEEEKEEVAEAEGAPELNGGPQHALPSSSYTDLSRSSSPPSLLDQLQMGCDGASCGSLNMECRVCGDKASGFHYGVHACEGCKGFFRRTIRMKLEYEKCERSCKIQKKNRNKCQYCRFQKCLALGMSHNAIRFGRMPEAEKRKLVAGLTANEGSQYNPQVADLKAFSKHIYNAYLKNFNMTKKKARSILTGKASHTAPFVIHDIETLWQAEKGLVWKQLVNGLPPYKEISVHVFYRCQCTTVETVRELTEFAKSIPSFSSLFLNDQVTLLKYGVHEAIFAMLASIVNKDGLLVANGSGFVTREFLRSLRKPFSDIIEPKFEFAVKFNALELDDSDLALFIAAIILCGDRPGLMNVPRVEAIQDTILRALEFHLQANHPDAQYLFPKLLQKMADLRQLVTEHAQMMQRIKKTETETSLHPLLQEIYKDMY
Chain of Retinoic acid receptor RXR-alpha (Homo sapiens) (P19793 whole entry, looked up): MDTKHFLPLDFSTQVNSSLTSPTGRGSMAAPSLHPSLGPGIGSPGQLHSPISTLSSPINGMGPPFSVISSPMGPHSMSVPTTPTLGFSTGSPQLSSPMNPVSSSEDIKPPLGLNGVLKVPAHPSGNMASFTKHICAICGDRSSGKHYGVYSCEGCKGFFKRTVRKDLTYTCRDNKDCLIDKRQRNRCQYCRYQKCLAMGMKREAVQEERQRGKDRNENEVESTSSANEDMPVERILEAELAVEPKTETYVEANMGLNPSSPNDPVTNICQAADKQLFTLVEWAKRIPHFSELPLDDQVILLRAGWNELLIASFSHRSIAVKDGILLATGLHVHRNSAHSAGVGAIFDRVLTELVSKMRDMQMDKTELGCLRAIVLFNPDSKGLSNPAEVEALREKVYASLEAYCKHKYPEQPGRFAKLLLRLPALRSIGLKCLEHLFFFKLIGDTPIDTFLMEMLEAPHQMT
Chain of Vitamin D3 receptor (Homo sapiens) (P11473 whole entry, looked up): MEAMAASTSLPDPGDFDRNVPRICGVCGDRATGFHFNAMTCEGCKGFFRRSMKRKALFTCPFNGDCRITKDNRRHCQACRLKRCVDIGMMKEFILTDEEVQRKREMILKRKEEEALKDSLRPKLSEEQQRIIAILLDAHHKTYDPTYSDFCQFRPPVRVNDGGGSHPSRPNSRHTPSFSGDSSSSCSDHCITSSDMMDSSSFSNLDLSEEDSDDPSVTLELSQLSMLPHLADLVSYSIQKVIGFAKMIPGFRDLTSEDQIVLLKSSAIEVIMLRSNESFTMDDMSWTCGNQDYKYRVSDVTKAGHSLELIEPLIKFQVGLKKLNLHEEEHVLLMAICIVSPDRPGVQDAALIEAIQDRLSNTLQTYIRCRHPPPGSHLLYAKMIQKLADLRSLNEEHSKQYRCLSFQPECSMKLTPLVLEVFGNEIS

`CC(=O)[C@]1(O)Cc2c(O)c3c(c(O)c2[C@@H](O[C@H]2C[C@H](N)[C@H](O)[C@H](C)O2)C1)C(=O)c1ccccc1C3=O`: the Potency entry in test [1], in test [2], in [4], in [7], in test [8] and in [10] was “inactive” in each case. Moreover, the Potency result in test [11] is “inactive”. Besides, the Potency in test [3] was 3.76 µM (active); in test [6], 1.9 µM (active); in test [9] it was 26.6 µM (active); in test [12], 0.298 µM (active). In addition, in test [5], the result was inactive.

In the case of `CCCCCCCCCC[N+](C)(CCCCCCCCCC)CCC[Si](OC)(OC)OC`, the Potency was 9.77 µM (active) in [1]; 9.77 µM (active) in test [2]; 8.71 µM (active) in test [14]; 6.92 µM (active) in test [7]; 24.3 µM (active) in test [9]; 21.7 µM (active) in test [10]. Also, the Potency was 21.9 µM (active) in [11], 30.6 µM (active) in test [15] and 61.1 µM (active) in test [12]. Moreover, in test [13], the call was inactive. For the same molecule, the Potency entry in test [3] and in [6] was “inactive” each time.

Turning to `CCCCNc1ccc(NCCCC)c2c1C(=O)c1ccccc1C2=O`, the activity, negative = cytotoxicity in test [9] was -0.683% [at 19 µM]. The activity change, negative = inhibition in [10] was -8.88% [at 19 µM]. Also, the activation in test [16] is 10.8% [at 15.8 µM]. For the same molecule, the activity change, negative = cytotoxicity in [11] was 10.1% [at 15.8 µM]; in [15] it was 0.361% [at 19 µM]. Also, in test [12], the activity, negative = inhibition is -19% [at 19 µM].

As for `CCOC(=O)OC(=O)OCC`, the Potency result in [9], in test [17], in test [18], in [16], in test [11] and in test [15] was “inactive” each time. In test [12], the Potency result is “inactive”.

Turning to `c1ccc(-c2ccccc2-c2ccccc2)cc1`, the Potency entry in test [9], in [17], in [15] and in test [12] was “inactive” throughout. Also, the Potency in test [11] is 43.6 µM (active).

`CC1CCC(C(C)(C)O)CC1` (configuration not stated): the Potency entry in [9], in test [18], in test [16], in [11] and in [15] was “inactive” in each case.

As for `CCCCCN=C(N)N/N=C/c1c[nH]c2ccc(OC)cc12`, the Potency was 8.41 µM (active) in [1]; 33.5 µM (active) in test [2]; 13.3 µM (active) in [14]; 29.8 µM (active) in test [4]; 13.4 µM (active) in test [6]; 29.8 µM (active) in test [7]. For the same molecule, the Potency is 16.9 µM (active) in [8]; 26.6 µM (active) in [9]; 23.9 µM (active) in test [17]; 7.56 µM (active) in [11]; 29.8 µM (active) in test [15]; 13.3 µM (active) in test [12].

`Cc1ccc2nc(-c3ccc(N)cc3)sc2c1S(=O)(=O)O`: the Potency result in test [4], in test [7], in [8], in test [9], in [17] and in test [11] was “inactive” in each case. For the same molecule, the Potency result in test [15] and in [12] was “inactive” in each case. In addition, the Potency in [18] is 21.5 µM (active).

For `CCOC(=O)C1=NN(c2ccc(Cl)cc2Cl)C(C)(C(=O)OCC)C1` (configuration not stated), the Potency result in [9], in [17], in [16], in test [11], in test [15] and in [12] was “inactive” each time.

As for `CCCCCCCCCCCC(=O)Cl`, the Potency result in [9], in test [17], in test [15] and in test [12] was “inactive” throughout.

As for `C=CCc1cc(S(=O)(=O)c2ccc(O)c(CC=C)c2)ccc1O`, the Potency was 43.6 µM (active) in test [1] and 54.5 µM (active) in [12]. For the same molecule, the Potency result in [4], in test [6], in [8], in [9], in test [11] and in test [15] was “inactive” each time.

For the molecule `CC(C)=NNC(N)=S`, the Potency result in [9], in [11] and in test [15] was “inactive” each time.

With `CCSCC`, the Potency entry in test [19], in test [14], in test [4], in test [8], in test [9] and in test [18] was “inactive” throughout. The Potency entry in test [11] and in test [15] was “inactive” throughout.

As for `Nc1cc([N+](=O)[O-])ccc1Cl`, the Potency entry in [9], in test [18], in [16], in test [11] and in test [15] was “inactive” throughout.

On to `O=C1C=CC(=O)N1c1cccc(N2C(=O)C=CC2=O)c1`, for which the Potency in [9] was 12.2 µM (active); in test [17], 13.8 µM (active); in test [11] it was 11 µM (active); in [15], 21.7 µM (active); in [12], 10.9 µM (active).

Consider `CC(C)c1ccc2sc3ccccc3c(=O)c2c1`, for which the Potency result in test [19], in [14], in test [4], in test [8], in test [9] and in test [17] was “inactive” in each case. Further, in [18], the Potency entry is “inactive”.

Regarding `N#Cc1ccc(C/C(=N/NC(=O)Nc2ccc(OC(F)(F)F)cc2)c2cccc(C(F)(F)F)c2)cc1`, the Potency result in [9], in [17] and in [15] was “inactive” throughout.

For `CC/C(=C(/c1ccc(O)cc1)c1ccc(OCCN(C)C)cc1)c1ccccc1`, the Potency in test [9] is 40.3 µM (active); in [17], 36.2 µM (active); in [11] it was 14.4 µM (active); in test [15], 35.9 µM (active); in [12] it was 18 µM (active).
